Assay [1] relates to XIP peptide (Xip251-270) binding. Kind of assay: small-molecule binders of XIP peptide, primary screen, biochemical, small-molecule microarray, fluorescence 635/667 nm, 0.1 µg/mL protein (AID 1182). Conditions: fluorescent protein binding, 635 nm, higher = more signal, called active from +8 up or from −8 down.
The subject of assay [2] is XIP peptide (Xip251-270). Kind of assay: small-molecule binders of XIP peptide, primary screen, biochemical, small-molecule microarray, fluorescence 635/667 nm, 0.5 µg/mL protein (AID 1183). The following applies: small-molecule microarray binding, fluorescence 635 nm; higher = more signal.
Assay [3] in a line: Plasmodium falciparum growth inhibition, primary screen, strain 3D7, DAPI fluorescence, 100 nL (AID 1184).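 Also: parasites grown inside human red blood cells in medium with human serum.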 The following applies: P. falciparum 3D7 growth, 3 d, higher = more signal.
Assay [4] concerns the target Homeobox protein Hox-A13 (Mus musculus) (UniProt Q62424). Kind of assay: inhibitors of HoxA13-DNA binding, primary screen, biochemical, fluorescence polarization, labeled oligonucleotide (AID 1185). The following applies: 15 min, higher = more signal, called active from +8 up or from −8 down. For orientation: In fluorescence polarisation assays a small probe gives low polarisation when free and higher when bound to something large.

The nature of assay [5]: inhibitors of hydroxyurea-induced Chk1 phosphorylation, primary screen, imaging, HeLa, phospho-Chk1 antibody, percent positive cells (AID 1186). The following applies: hydroxyurea-induced phospho-Chk1 immunofluorescence imaging, higher = more signal.
Assay [6] can be described thus: inhibitors of hydroxyurea-induced Chk1 phosphorylation, primary screen, imaging, HeLa, phospho-Chk1 nuclear intensity (AID 1187). Conditions: hydroxyurea-induced phospho-Chk1 immunofluorescence imaging, higher = more signal.

Experimental findings from PubChem BioAssay are described below.

Activity calls are given as the source filed them. Unless noted, no rule for the calls is given here.

Sequence of Homeobox protein Hox-A13 (Mus musculus) (Q62424 whole entry, looked up): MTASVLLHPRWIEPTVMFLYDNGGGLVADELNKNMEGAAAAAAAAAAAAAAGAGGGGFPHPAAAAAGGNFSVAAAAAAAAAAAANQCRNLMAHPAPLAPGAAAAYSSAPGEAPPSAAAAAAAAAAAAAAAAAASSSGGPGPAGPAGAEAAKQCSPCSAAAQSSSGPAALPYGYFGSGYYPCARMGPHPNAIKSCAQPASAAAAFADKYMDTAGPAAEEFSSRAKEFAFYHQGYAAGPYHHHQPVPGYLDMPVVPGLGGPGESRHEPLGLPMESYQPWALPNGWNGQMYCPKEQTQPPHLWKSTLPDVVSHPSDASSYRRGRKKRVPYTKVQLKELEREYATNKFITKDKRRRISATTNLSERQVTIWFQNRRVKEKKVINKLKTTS

Turning to `COCCOC(=O)N1C(=O)[C@@]2(c3cc(C#CCC(C(=O)OC)C(=O)OC)ccc31)[C@H](c1ccccc1OCCO)N1[C@H](c3ccccc3)[C@H](c3ccccc3)OC(=O)[C@H]1[C@@H]2C(N)=O`, the composite z-score in assay [1] is 0.547 (inactive); in assay [2] it was 0.827. Also, the z-score in assay [3] was -2.07; in assay [4], -1.36 (inactive); in assay [5] it was -0.192 (inactive); in assay [6], -0.0971 (inactive).
For the compound `C=CCNC(=O)[C@@H]1[C@H]2C(=O)O[C@H](c3ccccc3)[C@H](c3ccccc3)N2[C@H](c2ccc(OCCO)cc2)[C@@]12C(=O)Nc1ccccc12`, the composite z-score is 0.0997 (inactive) in assay [1] and 0.371 in assay [2]. The z-score is -1.09 in assay [3], -4.6 (inactive) in assay [4], -0.122 (inactive) in assay [5] and -0.303 (inactive) in assay [6].
In the case of `NCCCCCCNC(=O)[C@H]1C[C@H]2C(=O)NCC(=O)N2[C@H]1c1cccc(OCCO)c1`, the composite z-score was 2.26 (inactive) in assay [1] and 0.814 in assay [2]. The z-score in assay [3] was 0.005; in assay [4], -2.07 (inactive); in assay [5], 0.234 (inactive); in assay [6] it was 0.495 (inactive).
With `COC(=O)[C@@]1(Cc2ccc(OC)cc2)[C@H]2c3cc(C(=O)N(C)C)n(Cc4c(OC)[nH]cc(C)c4=O)c3C[C@H]2CN1C(=O)c1ccccc1`, the composite z-score in assay [1] was -0.378 (inactive); in assay [2], 0.523. In addition, the z-score is -1.44 in assay [3], -5.46 (inactive) in assay [4], 0.324 (inactive) in assay [5] and -0.208 (inactive) in assay [6].
Consider `C=CCC(OC(C)=O)[C@@H]1[C@@H](N(Cc2cccc3ccccc23)C(=O)c2ccc(C)cc2)c2cc(OCCCO)ccc2N1C(=O)Cc1ccc(OC)cc1` (stereo partly specified), for which the composite z-score in assay [1] was -0.262 (inactive); in assay [2], -0.241. In addition, the z-score in assay [3] is -0.805; in assay [4], -0.287 (inactive); in assay [5] it was -0.446 (inactive); in assay [6] it was -0.126 (inactive).
`O=C1C2C=CC(C(O)c3ccc(-c4ccccc4)s3)N(n3cnnc3)C2C(=O)N1Cc1ccccc1` (stereo unspecified): the composite z-score in assay [1] is -0.457 (inactive); in assay [2], 0.951. Further, the z-score in assay [3] was -0.802; in assay [4] it was -2.98 (inactive); in assay [5], -0.295 (inactive); in assay [6], -0.514 (inactive).
Consider `COc1cc2c(cc1OC)CN(C(=O)[C@@H]1[C@H]3C(=O)O[C@H](c4ccccc4)[C@H](c4ccccc4)N3[C@H](c3ccccc3OCCO)[C@@]13C(=O)Nc1ccc(C#CCNC(N)=O)cc13)CC2`, for which the figures for the composite z-score in assay [1] and in assay [2] were 0.12 (inactive) and 0.811, respectively. Also, the z-score was -2.17 in assay [3], 2.09 (inactive) in assay [4], -0.229 (inactive) in assay [5] and -0.232 (inactive) in assay [6].
Consider `CCOC(=O)C[C@H]1[C@H](OC(=O)c2ccc(-c3ccccc3)cc2)[C@@H](NC(=O)Cc2ccc(OC)cc2)c2cc(OCCCO)ccc2N1C(=O)c1ccc2ccccc2n1`, for which the composite z-score in assay [1] was -0.0562 (inactive); in assay [2] it was 0.111. Also, the z-score in assay [3] is 0.351; in assay [4], -2.51 (inactive); in assay [5] it was -0.42 (inactive); in assay [6], -0.0198 (inactive).
With `CN1C(=O)C2C(C1=O)C1C=C(CCCO)C2C(c2cccs2)N1C` (stereo unspecified), the composite z-score in assay [1] was -0.119 (inactive); in assay [2] it was -0.0427. The z-score in assay [3] is 0.404; in assay [4], -9.72 (active); in assay [5], 0.207 (inactive); in assay [6], -0.0851 (inactive).
`COCCOC(=O)N1C(=O)[C@@]2(c3cc(C#CCCO)ccc31)[C@H](C(=O)NC[C@H](O)c1ccccc1)[C@H]1C(=O)O[C@H](c3ccccc3)[C@H](c3ccccc3)N1[C@@H]2c1ccc(O)cc1`: the composite z-score in assay [1] was -0.246 (inactive); in assay [2] it was 0.692. For the same compound, the z-score was 0.363 in assay [3], -3.53 (inactive) in assay [4], -0.392 (inactive) in assay [5] and -0.542 (inactive) in assay [6].
Turning to `CCOC(=O)C1=C[C@@H](C(C)C)N(S(=O)(=O)c2ccc(C)cc2)[C@H]1c1ccc(C(C)C)cc1`, the composite z-score in assay [1] is 0.306 (inactive); in assay [2], -0.109. In addition, the z-score in assay [3] was -1.46; in assay [4], -0.549 (inactive); in assay [5], 0.25 (inactive); in assay [6], 0.478 (inactive).
Regarding `N#Cc1ccc(NN2C(C(O)c3ccc([N+](=O)[O-])cc3)C=CC3C(=O)N(c4ccccc4)C(=O)C32)cc1` (stereo unspecified), the composite z-score is 0.311 (inactive) in assay [1] and 0.807 in assay [2]. Besides, the z-score was 0.272 in assay [3], -4.27 (inactive) in assay [4], 0.446 (inactive) in assay [5] and 0.5 (inactive) in assay [6].
With `CC(C)C(=C=CC[C@H](O)c1ccccc1OCCO)C[C@H](O)c1ccccn1`, the values for the composite z-score in assay [1] and in assay [2] were 0.241 (inactive) and 0.0067, respectively. Moreover, the z-score in assay [3] was -1.41; in assay [4], -4.79 (inactive); in assay [5] it was 0.293 (inactive); in assay [6], 0.546 (inactive).
Regarding `CC(C)(C)N1CC=CC23O[C@@H]4/C=C\CCCOC(=O)C4[C@H]2C(=O)N(CCO)[C@@H]3C1=O` (stereo partly specified), the figures for the composite z-score in assay [1] and in assay [2] were -0.0146 (inactive) and 0.368, respectively. The z-score in assay [3] is -1.38; in assay [4] it was -4.95 (inactive); in assay [5], 0.205 (inactive); in assay [6], 0.299 (inactive).
For `O=C1O[C@H](c2ccccc2)[C@H](c2ccccc2)N2[C@H]1[C@@H](C(=O)O)[C@]1(C(=O)Nc3ccc(C#CC4(O)CCCCCC4)cc31)[C@H]2c1ccc(OCCO)cc1`, the composite z-score was 1.31 (inactive) in assay [1] and 0.599 in assay [2]. The z-score in assay [3] is 0.362; in assay [4] it was -6.3 (inactive); in assay [5], -0.125 (inactive); in assay [6], -0.198 (inactive).
For `COC(=O)[C@@]1(Cc2ccccc2)[C@H]2c3cc(C(=O)N(C)C)n(Cc4c(-c5ccccc5)noc4C)c3C[C@H]2CN1C(=O)c1ccccc1`, the composite z-score in assay [1] was 0.28 (inactive); in assay [2], 0.12. For the same compound, the z-score in assay [3] was -1.74; in assay [4], -2.59 (inactive); in assay [5], 0.317 (inactive); in assay [6] it was 0.0597 (inactive).
For the compound `CCCCCN1CC=CC23O[C@@H]4C=CCOC(=O)[C@@H]4[C@H]2C(=O)N(CCCO)[C@@H]3C1=O` (stereo partly specified), the composite z-score in assay [1] was 0.591 (inactive); in assay [2], 0.747. In addition, the z-score in assay [3] was -1.8; in assay [4], -3.67 (inactive); in assay [5] it was 0.679 (inactive); in assay [6], 0.402 (inactive).
With `CCOC(=O)C[C@H]1[C@H](OC(=O)c2ccccc2-c2ccccc2)[C@@H](NC(=O)Cc2ccc(OC)cc2)c2cc(OCCCO)ccc2N1C(=O)c1ccccc1`, the composite z-score in assay [1] is 0.277 (inactive); in assay [2], 0.127. The z-score in assay [3] is -1.6; in assay [4], -3.88 (inactive); in assay [5], 0.422 (inactive); in assay [6], 0.137 (inactive).
Take `COCC(=C=CC[C@H](O)c1ccc(OCCO)cc1)C[C@H](O)c1cc(Cl)cc(Cl)c1O`: the composite z-score in assay [1] was 0.423 (inactive); in assay [2], 0.161. Also, the z-score in assay [3] was -1.55; in assay [4], -4.13 (inactive); in assay [5], -0.559 (inactive); in assay [6], 0.56 (inactive).
As for `COC(=O)[C@]1(Cc2ccccc2N=[N+]=[N-])N=C(c2ccc(OCCCO)cc2)O[C@@H]1c1ccccc1N=[N+]=[N-]`, the values for the composite z-score in assay [1] and in assay [2] were 0.404 (inactive) and 0.614, respectively. For the same compound, the z-score in assay [3] was -2.09; in assay [4], -2.31 (inactive); in assay [5], -0.53 (inactive); in assay [6], -0.923 (inactive).
With `COCCOC(=O)N1C(=O)[C@@]2(c3cc(C#CCC(C(=O)OC)C(=O)OC)ccc31)[C@H](C(=O)N1CCCCCCC1)[C@H]1C(=O)O[C@H](c3ccccc3)[C@H](c3ccccc3)N1[C@@H]2c1ccc(OCCO)cc1`, the composite z-score was 0.968 (inactive) in assay [1] and 0.746 in assay [2]. Further, the z-score in assay [3] is -1.79; in assay [4], -15.8 (active); in assay [5] it was -0.479 (inactive); in assay [6], -0.719 (inactive).
Turning to `CS(=O)(=O)CCOC(=O)C1=CC(CCCO)=CC(c2cccs2)N(Cc2cc3c(cc2Br)OCO3)C=C1C(=O)OCCS(C)(=O)=O` (stereo unspecified), the figures for the composite z-score in assay [1] and in assay [2] were 0.555 (inactive) and 0.634, respectively. Besides, the z-score in assay [3] was -3.01; in assay [4] it was -2.91 (inactive); in assay [5], -0.169 (inactive); in assay [6] it was 0.132 (inactive).
For `C=C[C@H](C)[C@@H](O)c1ccc(O)c2ccccc12`, the composite z-score in assay [1] is -0.233 (inactive); in assay [2], 0.507. Also, the z-score in assay [3] is -0.935; in assay [4] it was -2.67 (inactive); in assay [5] it was 0.736 (inactive); in assay [6], 0.841 (inactive).
Regarding `CC(C)CNC(=O)[C@@]1(c2ccc([N+](=O)[O-])cc2)CC(=O)N(CC23CC4CC(CC(C4)C2)C3)[C@@H]1c1ccc(CO)cc1I`, the composite z-score was 0.106 (inactive) in assay [1] and 0.719 in assay [2]. The z-score is -0.534 in assay [3], -3.42 (inactive) in assay [4], -0.264 (inactive) in assay [5] and -0.135 (inactive) in assay [6].
On to `COc1ccc([Si](C)(C)[C@@H]2[C@@H](CC(=O)N3CCC[C@H]3CO)O[C@]3(C(=O)N(C)c4c(Br)cc(C)cc43)[C@H]2C)cc1`, for which the composite z-score in assay [1] was 0.0849 (inactive); in assay [2] it was 0.507. In addition, the z-score in assay [3] is -0.949; in assay [4], -6.11 (inactive); in assay [5] it was -0.477 (inactive); in assay [6], -0.466 (inactive).
Take `O=C1N(CCS(=O)(=O)c2ccccc2)c2ccccc2C[C@@]12COC(c1ccc(OCCCO)cc1)=N2`: the figures for the composite z-score in assay [1] and in assay [2] were 2.06 (inactive) and 0.861, respectively. Further, the z-score was -1.39 in assay [3], -4.69 (inactive) in assay [4], -0.0621 (inactive) in assay [5] and -0.223 (inactive) in assay [6].
